# Like-named read-outs stand apart in the source and are kept apart here.
# Legend:
# Set-up in all cases: species or system human, MV4-11 + K-562 + COLO205 + SK-N-BE2 + OVCAR-8
# ACVR1B = conditions: read-out: apparent Kd, n = 1
# ACVR2B = conditions: read-out: apparent Kd; compound concentrations: 100 nM and 1000 nM (sheet 'Samples'), CATDS: 9.05518688532823E-2; n = 1
# CSNK1A1 = conditions: read-out: apparent Kd, compound concentrations: 100 nM and 1000 nM (sheet 'Samples'), n = 1
# OPA1 = conditions: read-out: apparent Kd; compound concentrations: 100 nM and 1000 nM (sheet 'Samples'), CATDS: 7.7038231613769201E-2; n = 1
# PRKD2 = conditions: read-out: apparent Kd; compound concentrations: 100 nM and 1000 nM (sheet 'Samples'), CATDS: 0.11729729568005599; n = 1
# PRKD3 = conditions: read-out: apparent Kd; compound concentrations: 100 nM and 1000 nM (sheet 'Samples'), CATDS: 0.118060499220425; n = 1
# RIPK2 = conditions: read-out: apparent Kd; compound concentrations: 100 nM and 1000 nM (sheet 'Samples'), CATDS: 9.3212886773084105E-2; n = 1
# TGFBR1 = conditions: read-out: apparent Kd; compound concentrations: 100 nM and 1000 nM (sheet 'Samples'), CATDS: 0.51991943788690098; n = 1
# TGFBR2 = conditions: read-out: apparent Kd; compound concentrations: 100 nM and 1000 nM (sheet 'Samples'), CATDS: 8.4852154522950404E-2; n = 1
# ADCK3 = conditions: read-out: apparent Kd; compound concentrations: 100 nM and 1000 nM (sheet 'Samples'), CATDS: 0.14880786658068901; n = 1
# AKT2 = conditions: read-out: apparent Kd, compound concentrations: 100 nM and 1000 nM (sheet 'Samples'), n = 1
# PIK3CA = conditions: read-out: apparent Kd; compound concentrations: 100 nM and 1000 nM (sheet 'Samples'), CATDS: 0.46102021867548298; n = 1
# PIM2 = conditions: read-out: apparent Kd, compound concentrations: 100 nM and 1000 nM (sheet 'Samples'), n = 1
# PRKAG2 = conditions: read-out: apparent Kd; compound concentrations: 100 nM and 1000 nM (sheet 'Samples'), CATDS: 0.141920033586769; n = 1
# CLK1 = conditions: read-out: apparent Kd; compound concentrations:100 nM and 1000 nM (sheet 'Samples'); n = 1
# CLK4 = conditions: read-out: apparent Kd; compound concentrations:100 nM and 1000 nM (sheet 'Samples'); n = 1
# CSNK1E = conditions: read-out: apparent Kd; compound concentrations:100 nM and 1000 nM (sheet 'Samples'); n = 1
# DYRK1A = conditions: read-out: apparent Kd; compound concentrations:100 nM and 1000 nM (sheet 'Samples'); n = 1
# ILK = conditions: read-out: apparent Kd; compound concentrations:100 nM and 1000 nM (sheet 'Samples'); n = 1
# MAP2K1 = conditions: read-out: apparent Kd, n = 1
# MAP2K2 = conditions: read-out: apparent Kd, n = 1
# MAPK14 = conditions: read-out: apparent Kd; compound concentrations:100 nM and 1000 nM (sheet 'Samples'); n = 1
# MAPKAPK2 = conditions: read-out: apparent Kd; compound concentrations:100 nM and 1000 nM (sheet 'Samples'); n = 1
# NNT = conditions: read-out: apparent Kd; compound concentrations:100 nM and 1000 nM (sheet 'Samples'); n = 1
# PIP4K2C = conditions: read-out: apparent Kd, n = 1
# STK26 = conditions: read-out: apparent Kd; compound concentrations:100 nM and 1000 nM (sheet 'Samples'); n = 1
# ADRBK1 = conditions: read-out: apparent Kd; compound concentrations: 100 nM and 1000 nM (sheet 'Samples'), CATDS: 5.42741985746545E-2; n = 1
# AKT1 = conditions: read-out: apparent Kd; compound concentrations: 100 nM and 1000 nM (sheet 'Samples'), CATDS: 5.4273018110040303E-2; n = 1
# CDK17 = conditions: read-out: apparent Kd; compound concentrations: 100 nM and 1000 nM (sheet 'Samples'), CATDS: 4.6046417847887898E-2; n = 1
# CDK6 = conditions: read-out: apparent Kd; compound concentrations: 100 nM and 1000 nM (sheet 'Samples'), CATDS: 4.5600576408269602E-2; n = 1
# LIMK1 = conditions: read-out: apparent Kd; compound concentrations: 100 nM and 1000 nM (sheet 'Samples'), CATDS: 4.6691533927662399E-2; n = 1
# NCL = conditions: read-out: apparent Kd; compound concentrations: 100 nM and 1000 nM (sheet 'Samples'), CATDS: 4.2837987158590003E-2; n = 1
# NQO1 = conditions: read-out: apparent Kd; compound concentrations: 100 nM and 1000 nM (sheet 'Samples'), CATDS: 5.1571181916601101E-2; n = 1
# PHKG2 = conditions: read-out: apparent Kd; compound concentrations: 100 nM and 1000 nM (sheet 'Samples'), CATDS: 4.0833835587176903E-2; n = 1
# PRKAG1 = conditions: read-out: apparent Kd; compound concentrations: 100 nM and 1000 nM (sheet 'Samples'), CATDS: 6.5107573303195193E-2; n = 1
# PYGL = conditions: read-out: apparent Kd; compound concentrations: 100 nM and 1000 nM (sheet 'Samples'), CATDS: 4.9538207783530498E-2; n = 1
# VDAC3 = conditions: read-out: apparent Kd; compound concentrations: 100 nM and 1000 nM (sheet 'Samples'), CATDS: 4.4574473592348701E-2; n = 1
# YES1 = conditions: read-out: apparent Kd; compound concentrations: 100 nM and 1000 nM (sheet 'Samples'), CATDS: 6.4280508089749694E-2; n = 1
# ZAK = conditions: read-out: apparent Kd; compound concentrations: 100 nM and 1000 nM (sheet 'Samples'), CATDS: 3.9848277554837802E-2; n = 1
# [1] = compound concentrations:100 nM and 1000 nM (sheet 'Samples')
smiles,measurement,setting,value
Cc1ccnc2ccc(-c3sc(N)nc3-c3ccccn3)nc12 [GW777257X],potency estimated from few doses,"ACVR1B; compound concentrations: 100 nM and 1000 nM (sheet 'Samples'), CATDS: 0.44095653710551203",5.66 nM
same,potency estimated from few doses,ACVR2B,854 nM
same,potency estimated from few doses,CSNK1A1; CATDS: 7.5324168753573395E-2,1730 nM
same,potency estimated from few doses,OPA1,1570 nM
same,potency estimated from few doses,PRKD2,384 nM
same,potency estimated from few doses,PRKD3,377 nM
same,potency estimated from few doses,RIPK2,776 nM
same,potency estimated from few doses,TGFBR1,4.12 nM
same,potency estimated from few doses,TGFBR2,1070 nM
COc1ccc(-c2ccc3c(NC(=O)C4CC4)n[nH]c3n2)cc1 [SB-711237],potency estimated from few doses,"ACVR1B; compound concentrations: 100 nM and 1000 nM (sheet 'Samples'), CATDS: 0.16866039240373501",1180 nM
same,potency estimated from few doses,ADCK3,1590 nM
same,potency estimated from few doses,AKT2; CATDS: 0.130692249594417,2260 nM
same,potency estimated from few doses,PIK3CA,210 nM
same,potency estimated from few doses,PIM2; CATDS: 0.15422664553474699,1450 nM
same,potency estimated from few doses,PRKAG2,1790 nM
Nc1nc(-c2ccc(F)cc2)c(-c2ccc3ncccc3n2)s1 [GW785804X],potency estimated from few doses,ACVR1B; [1],57.9 nM
same,potency estimated from few doses,CLK1,997 nM
same,potency estimated from few doses,CLK4,1100 nM
same,potency estimated from few doses,CSNK1E,2400 nM
same,potency estimated from few doses,DYRK1A,1970 nM
same,potency estimated from few doses,ILK,2080 nM
same,potency estimated from few doses,MAP2K1; [1],1910 nM
same,potency estimated from few doses,MAP2K2; [1],2060 nM
same,potency estimated from few doses,MAPK14,567 nM
same,potency estimated from few doses,MAPKAPK2,1410 nM
same,potency estimated from few doses,NNT,164 nM
same,potency estimated from few doses,PIP4K2C; [1],2210 nM
same,potency estimated from few doses,STK26,2330 nM
Cc1nnc(-c2ccc(C)c(-c3ccc(C(=O)Nc4cccc(C#N)c4)cc3)c2)o1 [GW607117X],potency estimated from few doses,"ACVR1B; compound concentrations: 100 nM and 1000 nM (sheet 'Samples'), CATDS: 5.7242163764382799E-2",1170 nM
same,potency estimated from few doses,ADRBK1,1290 nM
same,potency estimated from few doses,AKT1,1290 nM
same,potency estimated from few doses,AKT2; CATDS: 6.3448544870815707E-2,976 nM
same,potency estimated from few doses,CDK17,1810 nM
same,potency estimated from few doses,CDK6,1850 nM
same,potency estimated from few doses,CSNK1A1; CATDS: 4.1256570238539701E-2,2360 nM
same,potency estimated from few doses,LIMK1,1750 nM
same,potency estimated from few doses,"MAP2K1; compound concentrations: 100 nM and 1000 nM (sheet 'Samples'), CATDS: 5.0029485958775197E-2",1510 nM
same,potency estimated from few doses,"MAP2K2; compound concentrations: 100 nM and 1000 nM (sheet 'Samples'), CATDS: 5.0543278096989601E-2",1480 nM
same,potency estimated from few doses,NCL,2140 nM
same,potency estimated from few doses,NQO1,1420 nM
same,potency estimated from few doses,PHKG2,2420 nM
same,potency estimated from few doses,PIM2; CATDS: 5.4197855398822901E-2,1290 nM
same,potency estimated from few doses,"PIP4K2C; compound concentrations: 100 nM and 1000 nM (sheet 'Samples'), CATDS: 6.0471713091723403E-2",1060 nM
same,potency estimated from few doses,PRKAG1,935 nM
same,potency estimated from few doses,PYGL,1550 nM
same,potency estimated from few doses,VDAC3,1950 nM
same,potency estimated from few doses,YES1,955 nM
same,potency estimated from few doses,ZAK,2580 nM

# — publication PMC11062922 (Nature Chemical Biology, 2023)
